Compounds with a hit are over-represented: about 7.3% of the library has one in this group of screens.
FLuc modulator: firefly luciferase modulation, counter-screen for miR-21 project; P08659; purified FLuc, Km substrates, luminescence inhibition; Potency, µM (top dose mostly 57.5 µM), inactives show at the top dose activity change, negative = inhibition, most hits filed as inhibitors; 360,000 compounds, 6.9% hits;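 note: plate controls were vehicle for no effect and reference inhibitor for full effect; nearly all actives have a fitted effect of over 55% in size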
Target sequence (P08659 whole entry, looked up): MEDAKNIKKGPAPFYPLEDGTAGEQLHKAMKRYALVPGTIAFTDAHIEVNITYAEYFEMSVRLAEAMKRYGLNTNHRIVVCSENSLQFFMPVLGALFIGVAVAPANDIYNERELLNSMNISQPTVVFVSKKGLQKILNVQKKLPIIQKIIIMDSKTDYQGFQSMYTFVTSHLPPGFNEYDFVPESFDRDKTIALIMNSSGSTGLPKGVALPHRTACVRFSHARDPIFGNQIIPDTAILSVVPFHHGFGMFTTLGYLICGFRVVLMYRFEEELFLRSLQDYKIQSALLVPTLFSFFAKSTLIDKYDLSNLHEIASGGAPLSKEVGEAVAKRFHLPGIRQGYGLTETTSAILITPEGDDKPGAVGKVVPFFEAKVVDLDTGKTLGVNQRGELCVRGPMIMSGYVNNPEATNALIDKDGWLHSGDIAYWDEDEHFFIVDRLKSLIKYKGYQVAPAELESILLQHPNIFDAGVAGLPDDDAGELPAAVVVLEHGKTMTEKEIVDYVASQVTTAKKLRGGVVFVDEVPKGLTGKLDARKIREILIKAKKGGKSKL
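Biochemical qHTS of compounds, final roughly 60 µM downward over six points, against 10 nM purified firefly luciferase using Km concentrations of substrates (10 uM D-luciferin, 10 uM ATP) in Tris acetate pH 7.5 buffer; luminescence output.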
NPC1 prom act: activators of NPC1 promoter; Huh7 NPC1 promoter luciferase reporter, 24 h; Potency, µM (top dose mostly 9.22 µM), without a hit: top-dose activation, most hits filed as activators; 320,000 compounds, 2.4% hits; AID 485313; note: % of control where 0% means no effect; nearly all actives have a fitted effect of over 60% in size
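In 1536-well qHTS, Huh7 cells harboring an NPC1 promoter–luciferase construct received compound for 24 h; activation was quantified by luminescence following luciferase reagent addition.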
Rab9 promoter act: activates the Rab9 promoter. Huh7 Rab9 promoter-luciferase reporter, luminescence, 24 h. Potency, µM (titrated, usually from 9.22 µM), without a hit: top-dose activation, negative = inhibition, actives largely listed as activators. 320,000 compounds, 2.8% hits. AID 485297; note: % of control where 0% means no effect; nearly all actives have a fitted effect of over 60% in size
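Using Huh7 cells stably transfected with Rab9 promoter–luciferase, compounds were incubated 24 h at 37 °C, 5% CO2; luciferase luminescence was read 10 min after reagent addition.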
SMN2 splice enh: increases expression of the SMN2 splice variant; HEK293 SMN2-luciferase splicing reporter, luminescence, 30-36 h; Potency, µM (top dose mostly 46.1 µM), inactives show at the highest dose activity change, positive = activation, usual class: activators; 210,000 compounds, 2.8% hits; note: % of control where 0% means no effect; nearly all actives have a fitted effect of over 55% in size
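HEK293 cells carry an SMN2 minigene-luciferase reporter in which exon 7 inclusion puts luciferase in frame. Cells were seeded at 2000 cells/well, attached for 10-12 hours, then exposed to compounds for 30-36 hours at 37C before ONE-Glo luminescence.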
Luc counter: counter-screen: inhibitors of Kinase-Glo firefly luciferase; Potency, µM (doses to about 38.3 µM), inactives show at the highest dose activity change, negative = inhibition, actives largely listed as inhibitors; 200,000 compounds, 0.28% hits; Kinase-Glo luciferase, ATP luminescence, 8 min; Q27757; note: % is set by controls: 0 for no effect and ±100 for the full control effect; nearly all actives have a fitted effect of over 60% in size
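Substrate mix (final 50 mM imidazole pH 7.2, 50 mM KCl, 7 mM MgCl2, 10 uM ATP, 0.01% Tween 20, 0.05% BSA) plus pin-tool compound, then Kinase-Glo detection mix; 8 min ambient, luminescence read.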
* hit, by the source's call; ? = inconclusive; nt = no result shown; [ ] = dose if it differs, or a comment. Calls come from the whole dose curve; as a rule, active = well fitted curve in the direction sought with a large enough effect; inconclusive = small, poorly fitted or top-dose-only effect, or another doubt; inactive = no such curve, though single readings can be large; an effect the other way counts as inactive or inconclusive. Potency is the fitted concentration of half-maximal effect.

SMILES	FLuc modulator	NPC1 prom act	Rab9 promoter act	SMN2 splice enh	Luc counter
CCn1cc(/C=C/C(=O)c2ccc(O)cc2)c(C)n1	11µM*	?	?	nt	-4%
Cc1ccccc1CNC(=O)c1ccc(CN2CC(=O)N3CCCCC3C2=O)cc1 (stereo unspecified)	-3%	nt	nt	nt	nt
Cc1ccc(C)c(CN2C(=O)c3ccccc3S(=O)c3ccc(C(=O)NCCC4=CCCCC4)cc32)c1 (stereo unspecified)	-1%	nt	nt	4%	nt
CCc1ccc(OCC(=O)Nc2ccc3c(c2)OCCO3)cc1	19µM*	3%	0%	nt	nt
CCc1ccc(NC(=O)c2cnn(-c3ccccc3)c2C2CCNCC2)cc1	-4%	-5%	6%	-4%	0%
COc1ccc(C(=O)Nc2ccc(O)cc2C(=O)O)cc1	11µM*	-4%	3%	-6%	2%
N#Cc1ccccc1CSc1nc2ccc(NC(=O)c3ccccc3C(=O)O)cc2s1	?	-5%	2%	nt	-1%
O=C(Nc1cccc(C(F)(F)F)c1)c1cnc2n(c1=O)CCS2	3%	20%	24%	-19%	-2%
O=S(=O)(c1ccc2nc(-c3ccccc3)[nH]c2c1)N1CCN(c2ccc(Cl)cc2)CC1	6%	-9%	-18%	-53%	0%
CCOC(=O)N1CCC(NC(=O)c2cnn(-c3ccc(OC)cc3)c2C2CCN(C(=O)OC(C)(C)C)CC2)CC1	-1%	nt	nt	nt	nt
COc1ccc(C(=O)Nc2nc3c(s2)Cc2cc(OC)ccc2-3)cc1	?	-1%	5%	-38%	-4%
Cc1cc(C)c2oc(-c3ccc(Cl)c(NC(=O)c4ccc(C#N)cc4F)c3)nc2c1	17µM*	-4%	-16%	?	-4%
Cc1nc2ccccc2nc1Nc1cccc(Cl)c1	-18%	0%	8%	nt	nt
O=C(CN1C(=O)S/C(=C\C=C\c2ccccc2)C1=O)Nc1ccc(C(=O)O)cc1	6µM*	3%	3%	nt	nt
COc1ccc(Cl)cc1Nc1ncnc2c1nc1n2CCCC1	-13%	nt	nt	nt	nt
O=[N+]([O-])c1cccc(-c2ccc(SCc3ccccn3)nn2)c1	27µM*	?	4µM*	?	0%
O=Cc1ccc(OC(=O)/C=C/c2ccccc2)cc1	19µM*	-1%	5%	nt	nt
CC(=O)c1ccc(NC(=O)c2cnn(-c3cccc(F)c3)c2-n2cccc2)cc1	-13%	nt	nt	nt	nt
Cc1cccc(NC(=O)c2ccc(OC3CSC3)cc2)c1	1.9µM*	2.5µM*	4µM*	18µM*	?
Cc1cc(/C=C(\C#N)C(=O)O)c(C)n1-c1ccc(Br)cc1	17µM*	-5%	1%	nt	nt
Cc1ccc(NC(=O)c2cc3c(s2)CCCC3)cc1	5.4µM*	3.2µM*	1.4µM*	13µM*	3%
Cc1ccc2c(C)c(C(=O)N(C)C(C)c3ccon3)oc2c1C (stereo unspecified)	15µM*	?	3.2µM*	nt	nt
COc1cc(/C=N/NC(=O)c2ccccc2)ccc1O	?	-1%	27%	9%	-3%
O=C(Cc1ccc(-c2ccccc2)cc1)NCCS(=O)(=O)N1CCN(c2ccccc2)CC1	-6%	nt	nt	nt	nt
CC(C)CC(=O)N(c1nnc(-c2cccnc2)s1)C1CCCC1	2%	-1%	1%	nt	nt
SMILES	FLuc modulator	NPC1 prom act	Rab9 promoter act	SMN2 splice enh	Luc counter
Cc1ccc(/C=N\Nc2nc3ccc(Cl)cc3[nH]2)o1	8.5µM*	2.5µM*	4.5µM*	?	-2%
Cc1cc(C)c(NC(=O)CSc2nc3ccccc3c3nc(-c4ccccc4)nn23)c(C)c1	0%	nt	nt	nt	nt
CC(=O)Nc1ccc2oc(-c3ccccc3)nc2c1	7.6µM*	1.3µM*	2.5µM*	10µM*	-5%
Cc1ccc(CN2C(=O)c3ccccc3Sc3ccc(C(=O)N4CCOCC4)cc32)cc1	-9%	nt	nt	nt	nt
O=C(COc1ccccc1)Nc1ncn[nH]1	-13%	13%	11%	nt	nt
COc1ccccc1Nc1ncnc2c1cnn2-c1cccc(C)c1	13µM*	30%	9%	12%	0%
O=C(NCCCc1ccccc1)c1cnc2n(c1=O)CCS2	?	?	?	18µM*	2%
COc1ccccc1Nc1nc(C)c(C(=O)Nc2ccccc2)s1	15µM*	-5%	12%	5%	2%
COc1cc(C)ccc1OCc1cc(C(=O)N2CCCCCCC2)no1	21µM*	?	4.5µM*	nt	nt
Cc1cccc(NC(=O)c2ccc(Cl)nc2)n1	-8%	10%	12%	nt	nt
O=C(O)c1cccc(-c2ccc(/C=N/NC(=O)C3COc4ccccc4O3)o2)c1 (stereo unspecified)	24µM*	1%	-2%	-1%	-1%
CCc1nc(OCc2ccco2)c2sc3nc4c(cc3c2n1)COC(C)(C)C4	-20%	-1%	0%	nt	-3%
COc1ccccc1C(=O)COC(=O)c1cccc(-n2cnnn2)c1	-3%	1%	13%	nt	nt
Cc1ccc(-c2cc(C(=O)N3CCCCC3)c3ccccc3n2)cc1C	2.4µM*	18%	8%	nt	nt
CC1(c2ccc([N+](=O)[O-])cc2)Nc2ccccc2S1 (stereo unspecified)	21µM*	?	?	nt	nt
Oc1ccc(Nc2nc(-c3cccs3)cs2)cc1	?	-2%	-4%	18%	-1%
COc1ccc(OC)c(NC(=O)CSc2nnc(NC(=O)c3ccco3)s2)c1	27µM*	8%	11%	nt	nt
CCN(CC)c1ccc(/C=N/NC(=O)c2c[nH]c3ccccc23)cc1	11µM*	6%	1%	-17%	-5%
O=C(Nc1ccc(C(=O)OCc2cc(=O)n3nc(C4CC4)sc3n2)cc1)c1ccccc1	2%	nt	nt	nt	nt
CCOC(=O)c1c(N)sc(C(=O)Nc2ccccc2F)c1C	1.9µM*	2.5µM*	0.4µM*	8.9µM*	-18%
CC(Oc1ccccc1)C(=O)Nc1ccc(C(=O)OCc2cc(=O)n3nc(C4CC4)sc3n2)cc1 (stereo unspecified)	-9%	nt	nt	nt	nt
O=C(c1cc(-c2ccc(Br)cc2)on1)N1CCOCC1	1.9µM*	0.32µM*	0.32µM*	nt	nt
Cc1nn(C)cc1/C=C1\SC(=S)NC1=O	?	-1%	-1%	2%	-1%
OC1CCC(NC(=S)Nc2ccc(SC(F)F)cc2)CC1 (stereo unspecified)	21µM*	?	?	16µM*	1%
CCOc1ccc(-c2cc(C(=O)N3CCN(c4ccc(C)cc4)C(C)C3)c3ccccc3n2)cc1 (stereo unspecified)	4.8µM*	nt	nt	nt	nt
O=C(N/N=C/c1ccc(OC(=O)c2ccco2)cc1)c1ccncc1	1%	1%	8%	nt	nt
CC(=O)c1cccc(NC(=S)NC(=O)c2ccccc2Cl)c1	?	16%	11%	17%	-2%
